# High-throughput results (PubChem BioAssay)
# Rows were chosen to be rich in hits. Some 1.6% of all compounds tested hit in one or more screens of this group.
# Smad3 FoxH1 inh: Smad3/FoxH1 peptide binding inhibitors, primary screen, biochemical, TR-FRET. Mothers against decapentaplegic homolog 3 (Homo sapiens), P84022. TR-FRET Smad3/Dy647-FoxH1 peptide binding, europium anti-His. inhibition, % at 25 µM. 88,000 tested, 0.29% active. AID 630, 2007;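 active = compounds that reduce the energy-transfer binding signal between the protein and its labelled peptide by more than half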;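 note: 0% = Smad3 plus labelled peptide maximal FRET and 100% = peptide-only background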
# Target sequence (P84022 whole entry, looked up): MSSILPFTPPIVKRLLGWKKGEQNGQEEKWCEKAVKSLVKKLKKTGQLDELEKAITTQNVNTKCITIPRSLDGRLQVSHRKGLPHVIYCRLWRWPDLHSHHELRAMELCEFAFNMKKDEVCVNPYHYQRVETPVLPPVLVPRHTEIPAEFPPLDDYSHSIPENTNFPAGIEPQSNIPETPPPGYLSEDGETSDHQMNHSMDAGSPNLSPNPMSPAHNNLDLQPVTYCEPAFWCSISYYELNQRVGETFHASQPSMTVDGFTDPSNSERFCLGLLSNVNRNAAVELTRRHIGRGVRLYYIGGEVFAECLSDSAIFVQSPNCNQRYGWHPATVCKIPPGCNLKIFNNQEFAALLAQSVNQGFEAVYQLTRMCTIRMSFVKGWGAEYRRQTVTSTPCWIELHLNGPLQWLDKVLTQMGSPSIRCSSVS
# FAK inh: FAK kinase inhibitors, primary screen, biochemical | 97,000 tested, 0.84% active | inhibition, %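 (tested at 7 µM)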 | Focal adhesion kinase 1 (Homo sapiens), Q05397 | biochemical FAK kinase activity assay; in the data active = inhibition above about 19%;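 note: 0% = DMSO and 100% = reference compound high control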
# PLK1 inh: human PLK1 kinase inhibitors, primary screen, biochemical, TR-FRET. Serine/threonine-protein kinase PLK1 (Homo sapiens), P53350. recombinant PLK1 kinase, TR-FRET peptide phosphorylation. inhibition, % at 10 µM. 97,000 tested, 0.53% active;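 active = inhibition of 50% or more in the single-concentration screen; inactive = inhibition below 50%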;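 note: 0% = DMSO max control and 100% = H-89 dihydrochloride min control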
# Plk1 PBD FP: Plk1 polo box domain binding inhibitors, primary screen, biochemical, fluorescence polarization; Plk1 PBD phosphopeptide binding; AID 693, 2007; 97,000 tested, 0.13% active; Serine/threonine-protein kinase PLK1 (Homo sapiens), P53350; inhibition, %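 (tested at about 20 µM)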; in the data active = inhibition above about 34%, passing the limit was not always enough
# EphB4 antag: EphB4-ephrin-B2 interaction antagonists, primary screen, biochemical, TNYL-RAW peptide probe, fluorescence polarization; inhibition, % at 7 µM; 97,000 tested, 0.15% active; AID 720, 2007; EphB4 LBD / TNYL-RAW-Alexa532 peptide; Ephrin type-B receptor 4 (Homo sapiens), P54760;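 active = inhibition above the screen-wide mean inhibition plus 3 SD, cut at about 15% in these data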;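 note: 0% = DMSO wells and 100% = excess unlabeled TNYL-RAW peptide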
# * = called active by the depositor; . = no result shown; [ ] = remark or other dose.
SMILES,Smad3 FoxH1 inh,FAK inh,PLK1 inh,Plk1 PBD FP,EphB4 antag
C/C(=N\NC(=O)c1ccc(Cl)cc1)c1ccc(Br)s1,.,6,-7,67*,-4
CC(CN(C)Cc1ccccc1)OC(=O)C1COc2ccccc2O1 (stereo not drawn),5,1,62*,-4,-5
O=S(=O)(NC1CCCCC1)c1ccc(S(=O)(=O)N2CCN3CCCC3C2)cc1 (stereo not drawn),8,2,-10,-16,7
COC(=O)[C@H]1[C@@H]2C[C@H]3c4[nH]c5ccccc5c4CCN3C[C@H]2CC[C@@H]1O,0,.,.,.,.
CCN1CCN(CC(=O)NC2CCCCC2)C(=O)C1=O,2,4,-2,-13,-1
CCCCCCOC(=O)C(C#N)c1nc2ccccc2nc1N1CCN(C)CC1 (stereo not drawn),0,5,1,-6,17*
CN(C)/C=C1/Sc2ccccc2C1=O,3,-2,-7,1,-8
O=C1c2ccccc2N[C@H](c2cc(Cl)cc(Cl)c2O)N1CCc1ccccn1,6,.,.,.,.
CCCc1cc(=O)[nH]c(/N=C(/NC(=O)C(C)N2C(=O)c3ccccc3C2=O)Nc2ccccc2)n1 (stereo not drawn),53*,-1,-6,-20,0
NC(=O)NC(=O)Nc1ccccc1Cl,-5,3,-1,16,-9
Cc1cccc2c(C(=O)O)c3c(nc12)CCCCC3,.,-3,-3,-8,17*
Cc1cc(N2CCC(C)CC2)nc2cccc(O)c12,1,-2,63*,-2,2
O=C(CCc1ccccc1)Nc1nnc(-c2cccs2)o1,1,2,62*,-21,-2
S=C1NNC2(NN1)C1CC3CC(C1)CC2C3,6,-2,56*,-7,3
CC12CN3CC(C)(CN(C1)C3c1ccc(Cl)cc1Cl)C2O (stereo not drawn),-6,-5,-5,11,-2
Cc1ccsc1C1C2=C(CCCC2=O)Nc2ncnn21 (stereo not drawn),1,2,61*,-10,3
NC1=C(O)C(=O)[C@H](c2c[nH]c3ccc(OCc4ccccc4)cc23)O1,10,.,.,.,.
COCc1nnc(NC(=O)CC(C)C)s1,-3,0,-4,-5,8
Cc1c2cc[n+](CCN3CCCCC3)cc2c(C)c2c1[nH]c1ccc(O)cc12,9,.,.,.,.
C=CCn1c(NCCc2ccccc2)nc2c1c(=O)n(C)c(=O)n2C,5,7,-5,19,16*
Cc1ccnc(SCCn2c(N3CCCCC3)nc3c2c(=O)n(C)c(=O)n3C)n1,3,8,-6,8,20*
Cc1ccc(O)c(Sc2cc(C)ccc2O)c1,-4,1,-14,9,3
O=C(NCCN1C(=O)C2C3C=CC(C3)C2C1=O)NCc1ccccc1 (stereo not drawn),-11,1,54*,12,-7
COc1ccc2[nH]c3nc(SCC(=O)NNC(=O)c4ccc(OC)c(OC)c4)nnc3c2c1,.,0,-1,-17,5
S[C@@H]1CCCN(Cc2ccccc2)C1,56*,.,.,.,.
CO[C@@H]1/C=C\O[C@]2(C)Oc3c(C)c(O)c4c(O)c(cc(O)c4c3C2=O)NC(=O)C(C)=C/C=C\[C@H](C)[C@@H](O)[C@H](C)[C@H](O)[C@H](C)[C@H](OC(C)=O)[C@@H]1C,-1,.,.,.,.
CCC(CC)C(=O)Nc1c(C)n(C)n(-c2ccccc2)c1=O,4,1,-12,28,-7
Clc1ccccc1C(Nc1cnccn1)Nc1cnccn1,35,.,.,.,.
O=C(O)/C=C/C=C/c1ccc2c(c1)OCO2,-8,.,.,.,.
